A selection: hits, their analogues and other compounds. The true share with any hit is near 4.1%.
DAX1 inh-1 = DAX1 (NR0B1) inhibitors, primary screen, cell-based, HEK293, Gal4-DAX1, luciferase luminescence. Nuclear receptor subfamily 0 group B member 1 (Homo sapiens), P51843. HEK293 Gal4-DAX1 luciferase reporter. inhibition, % at 6.75 µM. 340,000 compounds, 0.99% hits. AID 504766, 2011;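 active means inhibition above the mean over all tested compounds plus 3 SD, cut at about 4.2% in these data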;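 further: 0% = DAX1-transfected cells with DMSO and 100% = empty-vector control cells with DMSO; inhibition shows as a rise in luminescence from relieved DAX1 repression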
ssDAF12 agonist = S. stercoralis DAF-12 nuclear receptor activators, primary screen, cell-based, luminescence, HEK293, GRIP1 co-expression, lit1-tk-luc; Nuclear hormone receptor DAF-12 (Strongyloides stercoralis); HEK293 ssDAF-12/GRIP1 lit1-tk-luc reporter; % of 3 µM dafachronic acid response; activation, % at 6.8 µM; 370,000 compounds, 1% hits; AID 652126, 2013;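 active means activation above the mean over all tested compounds plus 3 SD, cut at about 0.9% in these data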;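 further: 0% = DMSO-only wells and 100% = 3 µM delta7-dafachronic acid wells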
hgDAF-12 ag = H. glycines DAF-12 receptor agonists, primary screen, cell-based, luminescence, HEK293, GAL4 fusion, UAS-luciferase. HEK293 GAL4-hgDAF12 UAS-luciferase reporter, agonist luminescence; normalized to butyrate control. 370,000 compounds, 1.8% hits. Nuclear hormone receptor DAF-12 (Heterodera glycines), GAL4 fusion. AID 687014, 2013. activation, % at 6.8 µM;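 active means activation above a cutoff set at the mean of all screened compounds plus 3 SD, cut at about 10% in these data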;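 further: 0% = DMSO wells and 100% = sodium butyrate wells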
DAX1 inh-2 = DAX1 (NR0B1) inhibitors on StAR promoter, primary screen, cell-based, luminescence, SF-1 (NR5A1), full-length DAX-1 | HEK293T StAR-luciferase reporter, SF-1/DAX-1 repression relief | 370,000 compounds, 1.1% hits | inhibition, % at 6.8 µM;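 active means inhibition above the mean over all tested compounds plus 3 SD, cut at about 3.6% in these data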;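 further: 0% = DAX-1 cells with DMSO and 100% = cells lacking DAX-1 with DMSO; higher inhibition means more luminescence from relief of DAX-1 repression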
hcDAF12 agonist = H. contortus DAF-12 nuclear receptor activators, primary screen, cell-based, luminescence, HEK293, lit1-tk-luc reporter | HEK293 hcDAF-12 lit1-tk-luc reporter; 0% DMSO, 100% Δ7-dafachronic acid | activation, % at 6.8 µM | 370,000 compounds, 1.4% hits | AID 652067, 2013;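 active means activation above the mean of all tested compounds plus 3 SD, cut at about 5.5% in these data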;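 further: 100% = response to 3 µM Δ7-dafachronic acid high control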
DAX1 inh confirm = DAX1 (NR0B1) inhibitors relieving SF-1 repression, confirmation, cell-based, luminescence, HEK293T, full-length DAX-1, SF-1 activated StAR promoter; shares compounds with DAX1 inh-2; HEK293T StAR-promoter luciferase reporter, SF-1/DAX-1 repression; inhibition, % at 6.8 µM; 2,400 compounds, 87% hits; AID 652134, 2013;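 active means inhibition above the average of every tested compound plus 3 SD, cut at about 3.8% in these data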;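 further: 0% = DAX-1 cells with DMSO and 100% = no DAX-1 control cells with DMSO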
SF1 AF2mut Luc = StAR reporter signal changes without DAX1, counter-screen for DAX1 inhibitor project, cell-based, luminescence, AF-2 mutant SF-1, transactivation; shares compounds with DAX1 inh-2; inhibition, % at 6.8 µM; HEK293 StAR-luciferase, SF-1 AF2 mutant; 2,400 compounds, 78% hits;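 active means inhibition above the mean of all tested compounds plus 3 SD, cut at about 3% in these data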;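 further: 0% = DAX-1 transfected cells with DMSO and 100% = cells without DAX-1 with DMSO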
LXRb hcDAF ctr = LXR agonists, Gal4 luciferase reporter, confirmation, counter-screen for hcDAF-12 agonist project, cell-based, luminescence, HEK293, H. contortus campaign. shares compounds with hcDAF12 agonist. HEK293 Gal4-LXR tk-luc reporter, 24 h; normalized: DMSO 0%, positive control 100%. activation, % at 6.8 µM. 3,400 tested, under 10 active;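 active means mean percent activation of the reporter above a cutoff set as the average over tested compounds plus their standard deviation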
Target sequence (P55055 whole entry, looked up, the tested form may be a part): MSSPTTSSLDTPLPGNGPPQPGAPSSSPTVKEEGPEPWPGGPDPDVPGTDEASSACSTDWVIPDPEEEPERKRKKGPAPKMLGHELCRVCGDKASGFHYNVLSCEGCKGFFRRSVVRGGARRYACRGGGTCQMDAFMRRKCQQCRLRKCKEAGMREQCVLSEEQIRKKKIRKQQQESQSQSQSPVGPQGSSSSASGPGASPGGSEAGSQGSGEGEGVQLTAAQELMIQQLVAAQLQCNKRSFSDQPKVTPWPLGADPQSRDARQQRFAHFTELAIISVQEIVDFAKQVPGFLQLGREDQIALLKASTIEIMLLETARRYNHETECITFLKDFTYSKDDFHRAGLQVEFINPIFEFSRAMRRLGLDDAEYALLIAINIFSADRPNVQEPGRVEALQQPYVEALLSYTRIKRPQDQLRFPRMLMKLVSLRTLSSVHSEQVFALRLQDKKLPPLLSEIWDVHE
hcDAF12 ag = H. contortus DAF-12 receptor agonists, confirmation, cell-based, luminescence, HEK293, lit1-tk-luc, triplicate. shares compounds with hcDAF12 agonist. HEK293 hcDAF-12 lit1-tk-luc reporter; % of Δ7-dafachronic acid response. activation, % at 6.8 µM. 3,400 compounds, 61% hits. AID 743032, 2013;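 active means mean activation across triplicate tests above the threshold derived from the earlier primary screen, cut at about 5.5% in these data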;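 further: 0% = DMSO only wells and 100% = 3 µM Δ7-dafachronic acid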
Starred values were filed as active, the others as inactive; · = not tested or not shown.

SMILES	DAX1 inh-1	ssDAF12 agonist	hgDAF-12 ag	DAX1 inh-2	hcDAF12 agonist	DAX1 inh confirm	SF1 AF2mut Luc	LXRb hcDAF ctr	hcDAF12 ag
Cc1ccc2nc(Cl)c(/C=N/Nc3ccc(C(=O)O)cc3)cc2c1	0	3.0*	25*	11*	15*	25*	8.6*	2	16*
COC(=O)c1ccc2nc(-c3ccc4c(c3)OCO4)cn2c1	-3	1.7*	17*	10*	7.1*	8.9*	0	1	6.4*
CN1/C(=C\C(=O)c2cccs2)Sc2ccccc21	2	2.9*	17*	4.6*	21*	10*	7.0*	2	21*
CCc1nonc1NC(=O)c1oc2ccc(F)cc2c1C	0	-1	5	1	1	·	·	·	·
COc1ccc(-c2cc(=O)c3ccccc3s2)cc1	3	0.9*	22*	6.9*	16*	17*	11*	2	10*
COc1cccc(N2C(=O)C(c3ccccc3)=C(c3nc4ccccc4s3)C2NC(C)=O)c1 (stereo unspecified)	0	-1	-1	0	0	·	·	·	·
COc1ccc(/C=N\NC(=O)c2sccc2C)cc1Cn1nc(C)cc1C	3	1.2*	11*	9.9*	7.2*	1	-4	0	4
COc1ccc(NC(=O)CSc2nnc(-c3n[nH]c4c3CCC4)n2N)cc1	·	-2	0	-3	-1	·	·	·	·
CN(C)CCCN1C(=O)c2cccc3cccc(c23)C1=O	0	0	4	0	4	·	·	·	·
Cc1ccc2oc(C(=O)Nc3cc(C)on3)c(C)c2c1	3	2.5*	11*	5.5*	11*	13*	8.0*	2	14*
O=C(Nc1nc2ccccc2n1CCN1CCOCC1)c1ccc(Cl)cc1	0	1	3	0	2	·	·	·	·
CCCn1c(C)cc(C(=O)COC(=O)c2nccnc2N)c1C	0	1.3*	13*	5.7*	7.4*	15*	5.6*	1	5.9*
CCOc1ccc2c(c1)c1nc3ccccc3nc1n2C	0	0	4	0	5	·	·	·	·
Cc1ccc(C)c(NC(=O)c2ccc3ccccc3n2)c1	1	2.6*	11*	5.0*	17*	15*	10*	2	22*
c1ccc(-c2cn3c(n2)-c2ccccc2C3)cc1	-3	3.8*	15*	5.7*	21*	11*	5.8*	1	22*
COc1ccc(NC(=O)c2oc3ccccc3c2C)cn1	1	1.1*	7	6.4*	11*	6.1*	6.2*	0	9.8*
COC(=O)C1CN(Cc2cn(Cc3ccccc3)nn2)CCS(=O)(=O)N1Cc1ccc(C)cc1 (stereo unspecified)	·	-2	0	-1	-2	·	·	·	·
Cc1cc(NC(=O)c2sc3ccccc3c2O)no1	1	1	8	6.5*	12*	8.1*	6.2*	1	7.2*
O=C(NNC(=O)c1cc2ccccc2o1)c1ccc(Cl)cc1	1	-2	2	0	-2	·	·	·	·
C(=Cc1c[nH]c2ccccc12)c1ccc2ccccc2n1	-2	5.2*	18*	8.1*	20*	8.0*	1	2	12*
COc1ccc(-n2nc3cc(C)c(N)c(Br)c3n2)cc1	3	3.2*	14*	5.2*	20*	10*	4.8*	2	17*
O=C(O)c1cccc(N/N=C/c2cccs2)c1	-5	1.5*	17*	7.2*	13*	14*	6.3*	2	17*
COC(=O)C1CN(Cc2cn(Cc3ccc(Cl)cc3)nn2)CCS(=O)(=O)N1Cc1ccc(Cl)cc1 (stereo unspecified)	·	-2	-5	-2	-4	·	·	·	·
Cc1ccc(CSc2nnc(-c3ccncc3)n2C)cc1	-2	-1	-1	0	-2	·	·	·	·
COc1ccc(CNC(=O)[C@H](NC(=O)C2CCN(C(=O)[C@@H](N)CCSC)CC2)C(C)C)cc1	2	-1	-3	0	-1	·	·	·	·
SMILES	DAX1 inh-1	ssDAF12 agonist	hgDAF-12 ag	DAX1 inh-2	hcDAF12 agonist	DAX1 inh confirm	SF1 AF2mut Luc	LXRb hcDAF ctr	hcDAF12 ag
S=c1[nH]nc(Cc2cccc3ccccc23)o1	-1	0	-1	0	1	·	·	·	·
CC(=Nc1ccc(C)cc1)c1sc2ccccc2c1O	3	2.2*	15*	5.3*	11*	13*	4.3*	2	13*
Cc1n[nH]c(C)c1S(=O)(=O)NCCc1ccccc1F	·	-2	-3	-1	-1	·	·	·	·
Cc1ccc(CSc2nnc(-c3cccs3)o2)cc1C	·	-1	5	1	1	·	·	·	·
CCc1ccc(NCc2nc3ccccc3c(=O)[nH]2)cc1	0	2.4*	15*	5.1*	11*	14*	9.3*	1	7.6*
COC(=O)C1CN(Cc2ccc(OC)cc2)CCS(=O)(=O)N1Cc1ccccc1 (stereo unspecified)	·	-1	-1	0	0	·	·	·	·

Source: PubChem BioAssay
